Screening data deposited in PubChem by Center for Chemical Genomics, University of Michigan.
Dicer inh: blocks human Dicer maturation of pre-miR-21; cat-ELCCA pre-miR-21 Dicer processing, chemiluminescence; hits give high values; z-score at 25 µM; Q9UPY3; 47,000 compounds, 6% hits; in the data active = z-score above about 3, passing the limit was not always enough;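 note: plate controls were vehicle for no effect and no enzyme for full effect; higher signal means more uncleaved substrate so more Dicer inhibition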
Target sequence (Q9UPY3 whole entry, looked up): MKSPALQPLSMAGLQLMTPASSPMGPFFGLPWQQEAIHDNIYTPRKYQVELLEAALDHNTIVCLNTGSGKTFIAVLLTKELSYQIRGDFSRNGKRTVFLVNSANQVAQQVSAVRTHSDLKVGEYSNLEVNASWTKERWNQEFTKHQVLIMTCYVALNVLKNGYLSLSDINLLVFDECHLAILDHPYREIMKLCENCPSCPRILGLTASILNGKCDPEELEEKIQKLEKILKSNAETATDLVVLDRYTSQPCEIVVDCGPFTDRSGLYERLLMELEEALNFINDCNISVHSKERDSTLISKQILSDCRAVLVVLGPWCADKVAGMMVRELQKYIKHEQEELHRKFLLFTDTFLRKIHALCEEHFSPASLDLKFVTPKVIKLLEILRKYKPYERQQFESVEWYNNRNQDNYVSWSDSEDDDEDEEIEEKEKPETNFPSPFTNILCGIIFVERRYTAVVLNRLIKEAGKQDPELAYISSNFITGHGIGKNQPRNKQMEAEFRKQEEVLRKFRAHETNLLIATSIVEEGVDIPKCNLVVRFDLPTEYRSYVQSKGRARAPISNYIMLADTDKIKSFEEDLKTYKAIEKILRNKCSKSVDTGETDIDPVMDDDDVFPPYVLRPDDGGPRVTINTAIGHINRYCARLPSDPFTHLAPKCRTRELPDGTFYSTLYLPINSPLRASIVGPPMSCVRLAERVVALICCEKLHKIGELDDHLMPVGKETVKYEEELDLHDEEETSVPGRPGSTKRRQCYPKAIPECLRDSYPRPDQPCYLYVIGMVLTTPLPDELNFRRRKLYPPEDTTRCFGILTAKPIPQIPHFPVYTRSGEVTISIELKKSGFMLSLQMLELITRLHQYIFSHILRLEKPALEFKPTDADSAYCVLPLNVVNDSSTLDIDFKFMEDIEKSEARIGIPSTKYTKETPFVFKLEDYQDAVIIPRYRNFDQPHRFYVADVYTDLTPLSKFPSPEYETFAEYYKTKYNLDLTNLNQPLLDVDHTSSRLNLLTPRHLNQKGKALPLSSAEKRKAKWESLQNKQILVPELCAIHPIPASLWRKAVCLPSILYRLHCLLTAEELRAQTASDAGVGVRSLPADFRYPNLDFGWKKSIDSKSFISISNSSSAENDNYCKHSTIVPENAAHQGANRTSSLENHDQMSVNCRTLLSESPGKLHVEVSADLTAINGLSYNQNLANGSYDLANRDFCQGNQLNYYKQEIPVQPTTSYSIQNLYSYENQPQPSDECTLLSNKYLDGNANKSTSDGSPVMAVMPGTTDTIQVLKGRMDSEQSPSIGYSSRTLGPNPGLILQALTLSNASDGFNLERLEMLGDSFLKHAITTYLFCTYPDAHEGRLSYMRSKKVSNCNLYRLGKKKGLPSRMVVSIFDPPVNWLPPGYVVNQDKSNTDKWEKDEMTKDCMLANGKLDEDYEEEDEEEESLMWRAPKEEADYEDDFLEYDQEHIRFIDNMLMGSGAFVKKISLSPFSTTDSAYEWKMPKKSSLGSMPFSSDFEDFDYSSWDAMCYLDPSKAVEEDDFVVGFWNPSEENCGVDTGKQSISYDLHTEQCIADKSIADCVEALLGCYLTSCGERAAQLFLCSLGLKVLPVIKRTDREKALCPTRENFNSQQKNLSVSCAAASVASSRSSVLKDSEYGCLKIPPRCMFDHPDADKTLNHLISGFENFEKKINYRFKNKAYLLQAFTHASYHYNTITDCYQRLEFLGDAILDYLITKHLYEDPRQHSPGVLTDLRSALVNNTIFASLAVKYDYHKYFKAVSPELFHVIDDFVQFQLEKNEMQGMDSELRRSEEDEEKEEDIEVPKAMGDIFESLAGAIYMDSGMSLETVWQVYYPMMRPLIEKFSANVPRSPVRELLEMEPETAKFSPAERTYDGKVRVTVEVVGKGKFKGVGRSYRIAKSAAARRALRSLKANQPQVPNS
An asterisk follows results filed as active. The entries come from a sample that favours hits as a whole.

SMILES	Dicer inh
Cc1ccccc1Cn1c(-c2cncs2)nc2ccccc21	0.83
Cc1ccc(C(=O)c2cc(Cl)cc(Cl)c2)c(C)c1	-3.2
CCCCN1Cc2c(n(CC(N)=O)c3cc(-c4ccccc4)nn3c2=O)C1=O	-0.98
CCOC(=O)C1=C(C)NC2=C(C(=O)c3ccccc32)C1c1ccc(OC)cc1 (stereo unspecified)	3.3*
CCOC(=O)c1c(C)n(CC)c2ccc(OC)cc12	2.4
Cn1c(=O)c2c3oc(-c4ccccc4)nc3c(=O)n(-c3ccccc3)c2n(C)c1=O	-0.83
Cc1cc(=O)oc2cc(O)ccc12	0.16
CCn1c(/C=C/c2c[nH]c3ccccc23)nc2ccccc2c1=O	3*
O=C(O)CC(NC(=O)c1ccccc1)C(=O)O (stereo unspecified)	0.11
CN(C)c1ccc(NC2CC(=O)N(c3ccc(N4CCOCC4)cc3)C2=O)cc1 (stereo unspecified)	-1.2
O=C(Cn1nc(C(F)F)cc1C1CC1)N1CCCC1	3.1*
CCC(C)OC(=O)COc1ccc2c(=O)c(Oc3cc(C)ccc3C)coc2c1 (stereo unspecified)	7.7
O=C1C2ON(c3ccccc3)C(c3ccco3)C2C(=O)N1c1ccc(Br)cc1 (stereo unspecified)	0.66
CCc1nc2nc(CSc3ccc(C)cc3)cc(=O)n2[nH]1	1.3
COc1cc2c(cc1OC)-c1c(C#N)c(-c3ccc(Cl)cc3)c(C(=O)c3cccs3)n1CC2	-0.34
Cc1ccc2[nH]c(C)c(CN(C)Cc3ccccc3)c(=O)c2c1	0.81
O=C1CC(c2ccccc2)C(=O)N1c1cc(Cl)cc(Cl)c1 (stereo unspecified)	5.3*
Cc1c(S(=O)(=O)Nc2ccc3[nH]ccc3c2)sc2ccc(Cl)cc12	3.5*
Cc1cc(OCc2nc(-c3ccc(-n4cccc4)cc3)no2)cc(C)c1Cl	2.5
O=c1[nH]c2ccc(Cl)cc2n1-c1ccncc1	-0.23
Cn1c(=O)c2c(nc(N3CCCCC3)n2Cc2ccccc2F)n(C)c1=O	1.7
O=S(=O)(Cc1ccc(Cl)c(Cl)c1)Cc1ccc(Cl)c(Cl)c1	1.4
Cc1ccc(-c2nc(/N=C/NOC(=O)c3ccc([N+](=O)[O-])cc3)sc2C)cc1Cl	3.6*
FC(F)(F)c1cccc(CSC2=NCCCN2)c1	0.46
Cc1ccc2c(c1)NC(c1ccc([N+](=O)[O-])s1)O2 (stereo unspecified)	-0.37
SMILES	Dicer inh
O=C1C(=O)N2C(=C1C(=O)N1CCCCC1)c1ccccc1CC21CCCC1	-0.81
CCOc1cc(C2c3c(oc4ccccc4c3=O)C(=O)N2c2nc(C)c(C(=O)OC)s2)ccc1O (stereo unspecified)	1.5
CC(C)S(=O)(=O)c1csc(C(=O)N/N=C/c2ccccc2)c1-n1cccc1	1.2
O=C(NC(=S)NCc1ccncc1)c1ccccc1	3.4*
O=C(O)c1ccc2ccccc2c1-c1c(C(=O)O)ccc2ccccc12	1.1
Cn1cc(Cl)c(/C=C(\C#N)C(=O)c2ccc(Cl)cc2)n1	0.36
CCCc1nnc2c3c4c(sc3ncn12)CC(C)CC4 (stereo unspecified)	4.8*
CSc1c(CC(=O)Nc2ccccc2)n(C)c2ccccc12	3.7*
O=S(=O)(c1ccccc1)c1ccc(S(=O)(=O)N2CCOCC2)s1	-0.55
O=C(Nc1cc(Cl)ccc1O)c1cccs1	1.3
CC(C)(C)NC(=S)Nc1cc(C(F)(F)F)cc(C(F)(F)F)c1	-0.68
Cc1ccc(S(=O)(=O)n2nc(-c3ccc(Cl)cc3)nc2N)cc1	3.2*
Cn1c(=O)c2c(nc(NCc3ccccc3)n2Cc2ccccc2)n(C)c1=O	1.2
Nc1ccc(-c2nc3ccc(N)cc3s2)cc1	2.3
CCCOC(=O)C1=C(C)NC2=C(C(=O)CC(c3ccccc3)C2)C1c1ccc(C)cc1 (stereo unspecified)	1.1
COc1ccccc1-c1nc2ccc(Cl)cc2c(=O)o1	-1.8
Oc1ccccc1C1CCCCC1c1ccccc1 (stereo unspecified)	4.7*
O=C(O)c1cc2n(n1)C(C(F)(F)F)CC(c1ccco1)N2 (stereo unspecified)	-0.34
C=CCOc1c(Cl)cc(C2C(C#N)=C(N)Oc3cc(O)ccc32)cc1OC (stereo unspecified)	-0.24
Cc1ccc(-c2nnc3c4ccccc4c(C)nn23)cc1S(=O)(=O)N1CCN(c2ccccc2)CC1	2.5
CSC(=NCc1c(N(C)C)cccc1N(C)C)NC#N	1.6
N#Cc1cnn(-c2ccccc2)c1NC(=O)CSc1nnc(-c2ccc(Cl)cc2)o1	-0.2
COc1ccc(C(=O)c2oc3ccc(OC)cc3c2N)cc1	4.2*
Cc1cc(C)n(-c2nc3ccccc3nc2N2CCN(S(=O)(=O)c3ccccc3)CC2)n1	-0.81
CC1=C(C(=O)OCCc2ccccc2)C(c2cccs2)C2=C(CC(c3cccs3)CC2=O)N1 (stereo unspecified)	0.63
SMILES	Dicer inh
Cc1nc2c(s1)c(C)nn2-c1ccccc1	0.81
c1ccc(-c2cc3nccc(-c4ccccc4)n3n2)cc1	0.55
CC(=O)Nc1cccc(-n2nnc(SCC(=O)c3ccc4c(c3)OCCCO4)n2)c1	3.1*
CCOC1c2ccccc2NC(c2ccccc2)C1(C)C (stereo unspecified)	-0.08
CC(C)C(=O)N(c1ccc2oc(=O)sc2c1)S(=O)(=O)c1ccc(Cl)cc1	25
O=[N+]([O-])c1ccc(Sc2nnc(-c3cccc(Cl)c3)o2)nc1	0.64
O=[N+]([O-])c1cccc(-c2[nH]ncc2Br)c1	2
CCOc1ccc(/C(O)=C2/C(=O)C(=O)N(CCCN(C)C)C23C(=O)N(CC)c2ccccc23)cc1 (stereo unspecified)	-0.29
CC(C)CC(NC(=O)Cc1ccsc1)C(=O)NNC(=O)c1ccccc1Cl (stereo unspecified)	-0.88
O=[N+]([O-])c1cccnc1Sc1nnc(-c2ccccc2)o1	-1.2
Cc1ccc2oc(-c3cc(N)ccc3Cl)nc2c1	2.7
COc1cc(C)c(C(c2ccc(N(C)C)cc2)c2ccc(N(C)C)cc2)cc1C	-1.1
Cc1cc(C(C)(C)C)cc(S(=O)(=O)Nc2ccc(O)c(Sc3ncn[nH]3)c2)c1C	8.2
Cc1ccc(-c2cc3nccc(-c4cc(C)ccc4O)n3n2)cc1	-2
CCCCOC(=O)Nc1ccc(N(CC)CC)cc1	2
CCOC(=O)c1c(NC(=O)CCC(=O)O)sc2c1CCCC2	2.2
CCOC(=O)c1cc(C)nc(Sc2ccccc2Cl)n1	-1.8
C=CCNc1oc(-c2ccc(C)cc2)nc1C#N	-0.92
COC(OC)c1[nH]c(=S)ncc1C(=O)O	-1.2
c1cc(CNc2ccc3c(c2)OCO3)ccn1	1.7
COc1cc2c(cc1OC)-c1c(C#N)c(-c3ccc(C)cc3)c(C(=O)c3cccs3)n1CC2	6.2*
CC(=O)/C(N=Nc1cc(F)c(Br)cc1F)=C(\C)O	1.5
CCOC(=O)c1c(NC(=O)Nc2ccccc2)nc(SC)n1-c1ccccc1OC	-1.1
COc1ccc(C2=NN3C(C2)c2ccccc2OC3c2ccncc2)cc1OC (stereo unspecified)	1.2
COc1ccccc1C1NC(=O)C(=O)/C1=C(\O)c1ccc(Br)cc1 (stereo unspecified)	1.3
SMILES	Dicer inh
O=C(c1nn2c(c1Cl)NC(c1ccccc1)CC2C(F)(F)F)N1CCCCC1 (stereo unspecified)	5.6*
c1ccc(-c2ccc(C3Nc4cccc5cccc(c45)N3)cc2)cc1	3.2*
CCc1nnc2c3c4c(sc3ncn12)CC(C)CC4 (stereo unspecified)	-0.79
COc1ccc2nc(NC(=O)Oc3ccccc3)sc2c1	0.96
CCOc1ccc(NC(=S)NC(c2ccccc2)c2ccccc2)cc1	-0.48
Cc1ccc(C2C(C(=O)c3ccccc3)=NOC23C(=O)c2ccccc2C3=O)cc1 (stereo unspecified)	1.3
Cc1oc2cc(O)cc(O)c2c(=O)c1-c1ccccc1	1.3
